# Reference: the supplement of paper PMC8728848
# Many of the other results were omitted from the sample, so the strongest signals are more common in it than they were.
# B1: Thrombomodulin Lectin (Mus musculus) (protein)
# chain: LSALAKLQPTGSQCVEHECFALFQGPATFLDASQACQRLQGHLMTVRSSVAADVISLLLSQSSMDLGPWIGLQLPQGCDDPVHLGPLRGFQWVTGDNHTSYSRWARPNDQTAPLCGPLCVTVSTATEAAPGEPAWEEKPCETETQGFLCEFYFTASCRVDPIPVREDTKEEEGAGEPPVSPTPGSPTGPPSARPVLDEPRVPITQNPCPPLKECPPCAAPDLEGGPSVFIFPPKIKDVLMISLSPMVTCVVVDVSEDDPDVQISWFVNNVEVHTAQTQTHREDYNSTLRVVSALPIQHQDWMSGKAFACAVNNRALPSPIEKTISKPRGPVRAPQVYVLPPPAEEMTKKEFSLTCMITGFLPAEIAVDWTSNGRTEQNYKNTATVLDSDGSYFMYSKLRVQKSTWERGSLFACSVVHEGLHNHLTTKTISRSLGK
# Assays:
# Assay in all cases: glycan array binding signal (z-score within array); higher = stronger binding
# Details in all cases: glycan notation: IUPAC condensed, linker removed
# [1] = biological target: GlcNAc(a1-3)Gal(b1-4)GlcNAc
# How it was run: (§1)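 Glycan array data came from 3228 arrays in the Consortium for Functional Glycomics database, and only arrays with an available protein sequence were kept. Glycan names were put into IUPAC-condensed notation, and columns mapping to the same glycan were averaged. The binding signal is a within-array Z-score, averaged across arrays of one protein sequence run at different concentrations or buffers and across linkers. A negative Z-score can be read as non-binding.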
# [2] = biological target: GlcNAc(a1-4)Gal(b1-4)GlcNAc(b1-3)Gal(b1-4)[Fuc(a1-3)]GlcNAc(b1-3)Gal(b1-4)[Fuc(a1-3)]GlcNAc
# How it was run: as §1
# [3] = biological target: GlcNAc(a1-6)Gal(b1-4)GlcNAc
# How it was run: as §1
# [4] = biological target: GlcNAc(b1-2)Man(a1-3)[GlcNAc(b1-2)Man(a1-6)]Man(b1-4)GlcNAc(b1-4)[Fuc(a1-6)]GlcNAc
# How it was run: as §1
# [5] = biological target: GlcNAc(b1-3)Gal(b1-4)GlcNAc(b1-3)Gal(b1-4)GlcNAc
# How it was run: as §1
# [6] = biological target: GlcNAc(b1-3)Gal(b1-4)GlcNAc(b1-3)Gal(b1-4)GlcNAc(b1-2)[GlcNAc(b1-3)Gal(b1-4)GlcNAc(b1-3)Gal(b1-4)GlcNAc(b1-6)]Man(a1-6)[GlcNAc(b1-3)Gal(b1-4)GlcNAc(b1-3)Gal(b1-4)GlcNAc(b1-2)Man(a1-3)]Man(b1-4)GlcNAc(b1-4)[Fuc(a1-6)]GlcNAc
# How it was run: as §1
# [7] = biological target: GlcNAc(b1-3)Gal(b1-4)GlcNAc(b1-3)Gal(b1-4)GlcNAc(b1-3)Gal(b1-4)GlcNAc(b1-3)Gal(b1-4)GlcNAc(b1-2)Man(a1-3)[GlcNAc(b1-3)Gal(b1-4)GlcNAc(b1-3)Gal(b1-4)GlcNAc(b1-3)Gal(b1-4)GlcNAc(b1-3)Gal(b1-4)GlcNAc(b1-2)Man(a1-6)]Man(b1-4)GlcNAc(b1-4)GlcNAc
# How it was run: as §1
# [8] = biological target: GlcNAc(b1-4)GlcNAc(b1-4)GlcNAc(b1-4)GlcNAc(b1-4)GlcNAc
# How it was run: as §1
# [9] = biological target: GlcNAc(b1-4)GlcNAc(b1-4)GlcNAc(b1-4)GlcNAc(b1-4)GlcNAc(b1-4)GlcNAc
# How it was run: as §1
# [10] = biological target: GlcNAc6S(b1-3)Gal(b1-4)GlcNAc
# How it was run: as §1
# [11] = biological target: Man(a1-2)Man(a1-2)Man(a1-3)Man
# How it was run: as §1
# [12] = biological target: Neu5Ac(a2-3)Gal(b1-3)GlcNAc(b1-2)[Neu5Ac(a2-3)Gal(b1-3)GlcNAc(b1-4)]Man(a1-6)[Neu5Ac(a2-3)Gal(b1-3)GlcNAc(b1-2)Man(a1-3)]Man(b1-4)GlcNAc(b1-4)GlcNAc
# How it was run: as §1
# [13] = biological target: Neu5Ac(a2-3)Gal(b1-3)GlcNAc(b1-3)Gal(b1-3)GlcNAc
# How it was run: as §1
# [14] = biological target: Neu5Ac(a2-3)Gal(b1-4)GlcNAc(b1-2)Man
# How it was run: as §1
# [15] = biological target: Neu5Ac(a2-3)[GalNAc(b1-4)]Gal(b1-4)GlcNAc(b1-3)GalNAc
# How it was run: as §1
# [16] = biological target: Neu5Ac(a2-6)Gal(b1-4)GlcNAc(b1-2)Man(a1-3)[Man(a1-6)]Man(b1-4)GlcNAc(b1-4)GlcNAc
# How it was run: as §1
# [17] = biological target: Neu5Ac(a2-6)Gal(b1-4)GlcNAc(b1-2)Man(a1-3)[Neu5Ac(a2-3)Gal(b1-4)GlcNAc(b1-2)Man(a1-6)]Man(b1-4)GlcNAc(b1-4)GlcNAc
# How it was run: as §1
# [18] = biological target: Neu5Ac(a2-6)Gal(b1-4)GlcNAc(b1-2)[Neu5Ac(a2-6)Gal(b1-4)GlcNAc(b1-6)]Man(a1-6)[Neu5Ac(a2-6)Gal(b1-4)GlcNAc(b1-2)Man(a1-3)][GlcNAc(b1-4)]Man(b1-4)GlcNAc(b1-4)GlcNAc
# How it was run: as §1
# [19] = biological target: Neu5Ac(a2-6)GalNAc(b1-4)GlcNAc
# How it was run: as §1
# [20] = biological target: Neu5Ac(a2-8)Neu5Ac(a2-3)Gal(b1-3)GalNAc(b1-4)[Neu5Ac(a2-3)]Gal(b1-4)Glc
# How it was run: as §1
# [21] = biological target: Neu5Ac(a2-8)Neu5Ac(a2-3)Gal(b1-3)GalNAc(b1-4)[Neu5Ac(a2-8)Neu5Ac(a2-3)]Gal(b1-4)Glc
# How it was run: as §1
# [22] = biological target: Neu5Ac(a2-8)Neu5Ac(a2-3)[Gal(b1-3)GalNAc(b1-4)]Gal(b1-4)Glc
# How it was run: as §1
# [23] = biological target: Neu5Ac(a2-8)Neu5Ac(a2-8)Neu5Ac(a2-3)Gal(b1-4)Glc
# How it was run: as §1
# Neu5Ac(b2-6)GalNAc = biological target: Neu5Ac(b2-6)GalNAc
# How it was run: as §1
# [24] = biological target: Neu5Gc(a2-3)Gal(b1-3)GlcNAc
# How it was run: as §1
binder,measurement,setting,value
B1,glycan array binding signal (z-score),[1],-1.21
same,glycan array binding signal (z-score),[2],0.73
same,glycan array binding signal (z-score),[3],1.09
same,glycan array binding signal (z-score),[4],-0.281
same,glycan array binding signal (z-score),[5],-0.268
same,glycan array binding signal (z-score),[6],2.07
same,glycan array binding signal (z-score),[7],0.151
same,glycan array binding signal (z-score),[8],-1.3
same,glycan array binding signal (z-score),[9],1.17
same,glycan array binding signal (z-score),[10],0.319
same,glycan array binding signal (z-score),[11],-0.544
same,glycan array binding signal (z-score),[12],0.153
same,glycan array binding signal (z-score),[13],-1.59
same,glycan array binding signal (z-score),[14],-1.13
same,glycan array binding signal (z-score),[15],2.15
same,glycan array binding signal (z-score),[16],2.04
same,glycan array binding signal (z-score),[17],-0.553
same,glycan array binding signal (z-score),[18],0.307
same,glycan array binding signal (z-score),[19],-1.18
same,glycan array binding signal (z-score),[20],1.68
same,glycan array binding signal (z-score),[21],-0.913
same,glycan array binding signal (z-score),[22],0.046
same,glycan array binding signal (z-score),[23],3.06
same,glycan array binding signal (z-score),Neu5Ac(b2-6)GalNAc,1.37
same,glycan array binding signal (z-score),[24],-0.635
